Source: PubChem BioAssay (National Center for Advancing Translational Sciences (NCATS))
IL1B secr inh – qHTS for Inhibitors of Inflammasome Signaling: IL-1-beta AlphaLISA Primary Screen; AID 743279, 2014; THP-1 LPS/ATP IL-1B secretion, AlphaLISA, 16 h; hits give low values; actives 4.7% (n = 360,000); activity change, % at 57.5 µM; in the data active means activity change below about -50%; inconclusive means mostly about -30% to -49%
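Secreted IL-1B measured by AlphaLISA bead assay after 16 h compound exposure of THP-1 cells; compounds (final up to 57.5 uM) added 1 h before LPS (250 ng/mL) and ATP (1.25 mM) stimulation; lower signal means less secretion.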
12-LOX inh – Primary qHTS assay for inhibitors of human arachidonate 12S-lipoxygenase (ALOX12): Round 2. Potency, µM (top dose mostly 108 µM), hits mostly inhibitors. actives 1.1% (n = 580,000). purified 12hLO, xylenol orange hydroperoxide absorbance. Polyunsaturated fatty acid lipoxygenase ALOX12 (Homo sapiens), P18054
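Hydroperoxide product was detected by ferrous iron/xylenol orange as the 573 to 405 nm absorbance ratio. Arachidonic acid at 40 uM (final) was turned over for 30 min at room temperature by 150 nM human 12hLO, pH 7.0 Hepes buffer, after 15 min compound preincubation.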
DT40 TDP1 CPT – qHTS for Inhibitors of human tyrosyl-DNA phosphodiesterase 1 (TDP1): qHTS in cells in presence of CPT; actives 12% (n = 420,000); chicken DT40 Tdp1-/-;hTDP1 cells + 20 nM CPT, ATP luminescence, 48 h; Potency, µM (series often up to 46.2 µM), hits mostly inhibitors; further: nearly all actives have a fitted effect of over 55% in size
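Chicken DT40 Tdp1-/- cells stably complemented with human TDP1 were seeded at 400 cells/well in medium containing 20 nM camptothecin, exposed to pin-transferred compounds, and grown at 37 °C for at least 48 hr. Viability was read as ATP luminescence.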
DT40 TDP1 no CPT – qHTS for Inhibitors of human tyrosyl-DNA phosphodiesterase 1 (TDP1): qHTS in cells in absence of CPT. DT40 Tdp1-/- hTDP1 cells, no CPT, ATP luminescence, 48 h. Potency, µM (titrated, usually from 46.2 µM), most hits filed as inhibitors. actives 15% (n = 420,000); further: nearly all actives have a fitted effect of over 55% in size
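Stably hTDP1-transfected Tdp1-null chicken DT40 cells were treated with library compounds minus camptothecin and grown for at least 48 hr at 37 °C, after which cellular ATP was quantified by luminescence.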
HT1080 IDH1KD tx – qHTS for induction of synthetic lethality in tumor cells producing 2HG: qHTS for the HT-1080-IDH1KD cell line; HT-1080 IDH1 knockdown viability, ATP luminescence, 48 h; Potency, µM (highest dose often 46.1 µM), usual class: cytotoxic; actives 2% (n = 360,000); AID 686971, 2013
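% activity derives from luminescence (CellTiter-Glo), normalised to DMSO and no-cell wells. HT-1080-IDH1KD cells, 750/well, had 48 h compound exposure at 37 °C.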
HT1080NT lethal – qHTS for induction of synthetic lethality in tumor cells producing 2HG: qHTS for the HT-1080-NT fibrosarcoma cell line. Potency, µM (highest dose often 46.1 µM), most hits filed as cytotoxic. actives 1.6% (n = 360,000). HT-1080-NT fibrosarcoma viability, CellTiter-Glo ATP luminescence, 48 h;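 further: NT is the 2HG producing partner of a matched IDH1 knockdown line; nearly all actives have a fitted effect of over 55% in size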
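Read-out is CellTiter-Glo luminescence after 10 minutes at room temperature, following 48 hours' compound treatment of HT-1080-NT cells (750 cells/well, RPMI, 5% FBS, 37 degrees C).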
Hits are given with their value; - = inactive; ? = inconclusive; . = not tested or not shown. The full list was thinned out, with hits kept by preference. Unless noted, the call rests on the fitted dose curve; in most records, active means well fitted curve in the direction sought with a large enough effect; inconclusive means small, poorly fitted or top-dose-only effect, or another doubt; inactive means no such curve, though single readings can be large; an effect the other way counts as inactive or inconclusive.

SMILES	IL1B secr inh	12-LOX inh	DT40 TDP1 CPT	DT40 TDP1 no CPT	HT1080 IDH1KD tx	HT1080NT lethal
CCOC(=O)C1=CC[C@@H](c2ccccc2Cl)N(S(=O)(=O)c2ccc(C)cc2)[C@H]1C(=O)OCC	-	-	?	21µM	-	-
CCSc1nn(CC(=O)N(CC)CC)c2nc3c(c(=O)n12)C(C)(CC)Cc1ccccc1-3 (centres undefined)	.	-	.	.	.	.
Cc1ccc(-c2nc3ccccc3s2)cc1S(=O)(=O)N1CCOCC1	-	-	?	?	18µM	-
COc1cccc2c1C(=O)c1c(O)c3c(c(O)c1C2=O)CC(O)(C(C)=O)CC3OC1CC(N(C)C)C(O)C(C)O1 (centres undefined)	-101.2	-	0.0517µM	0.082µM	0.731µM	?
COc1cc(NS(=O)(=O)c2ccc3c(c2)CCN3S(C)(=O)=O)cc(OC)c1	.	-	18µM	5.2µM	.	.
CN(C)c1cccc(C(=O)N2CCC(OCCOc3ccc(F)cc3)CC2)c1	.	-	.	.	.	.
CN1C(=O)COc2ccc(NC(=O)C(=O)NC3CCCCC3)cc21	.	-	.	.	.	.
COc1ccccc1CC(=O)N(Cc1nc(-c2ccc(C)cc2)no1)C1CCCCC1	.	-	.	.	.	.
COc1ccccc1C(=O)N1CCCn2nc(C)c(-c3ccccc3Oc3ccccc3)c21	.	-	.	.	.	.
Cc1cc(-c2nc3ccccc3s2)ccc1N	-	-	?	?	-	-
CC(C)CCN1C(=O)CC[C@]2(C(=O)N(C)Cc3ccccc3)CCCC[C@@H]12	.	-	.	.	.	.
CC1CCN(S(=O)(=O)c2ccc(Cl)cc2Br)CC1	-	-	-	-	-	-
CCNC(=O)COc1ncnc2ccc(Br)cc12	.	-	.	.	.	.
CC(C)(C)c1ccc(C(=O)N2CCC2(C)C(=O)Nc2ccc3[nH]ncc3c2)cc1 (centres undefined)	-	-	21µM	15µM	?	-
CCC(COC)Oc1cc(NCc2ccccc2)c2ncn(C(C)C)c2c1 (centres undefined)	-90	-	26µM	18µM	?	?
Cc1ccc2c(c1)C(=O)C(=O)N2Cc1ccccc1	-	-	1.2µM	1µM	-	-
O=C(NCCc1nc2ccccc2[nH]1)/C(=C/c1ccco1)NC(=O)c1ccc(Br)cc1	-	-	23µM	?	-	-
O=C(N/N=C/c1ccc(F)cc1)c1cc(-c2ccc3c(c2)OCO3)n[nH]1	-	-	-	23µM	?	?
O=C(COc1ccc(Cl)cc1Br)OCC(=O)c1ccc(-c2ccccc2)cc1	.	-	.	.	.	.
O=c1c2c3c(sc2nc2c4ccccc4c(N4CCCCC4)nn12)CCC3	.	-	.	.	.	.
CC(C(=O)Nc1cccc([N+](=O)[O-])c1)[n+]1ccccc1 (centres undefined)	-	-	-	-	-	-
CC(C)=NNC(=O)C(C)Sc1ccccc1 (centres undefined)	.	-	.	.	.	.
CCOC(=O)C1CCCN(S(=O)(=O)c2ccc(S(=O)(=O)N(CC)CC)cc2)C1 (centres undefined)	-	-	2.9µM	1.5µM	-	-
COc1ccc(C(=O)NCCc2noc(-c3cccnc3)n2)cc1OC	.	-	.	.	.	.
CCc1cccc(C)c1NC(=S)NCCc1c(C)[nH]c2ccc(C)cc12	-	?	10µM	21µM	-	-
O=S(=O)(c1ccc2nc(-c3ccccc3)[nH]c2c1)N1CCN(c2cccc(Cl)c2)CC1	-	-	-	?	-	?
CCC(C(=O)N1CCCCCC1)n1nc(C)n2c(cc3occc32)c1=O (centres undefined)	-	-	-	-	-	-
